This is an account of results in PubChem BioAssay (NCATS).

Inconclusive results are not listed. Calls of active or inactive are those of the source. The call rests on the fitted dose curve; in most records, active means well fitted curve in the direction sought with a large enough effect in the signal ratio, with a control signal flat (not every such curve was filed as active); inconclusive means small, poorly fitted or top-dose-only effect, or effect the other way, or a change in a side signal; inactive means no such curve, though single readings can be large or run the other way; the % refers to the signal ratio.

Sequence of Estrogen receptor (Homo sapiens) (P03372 whole entry, looked up): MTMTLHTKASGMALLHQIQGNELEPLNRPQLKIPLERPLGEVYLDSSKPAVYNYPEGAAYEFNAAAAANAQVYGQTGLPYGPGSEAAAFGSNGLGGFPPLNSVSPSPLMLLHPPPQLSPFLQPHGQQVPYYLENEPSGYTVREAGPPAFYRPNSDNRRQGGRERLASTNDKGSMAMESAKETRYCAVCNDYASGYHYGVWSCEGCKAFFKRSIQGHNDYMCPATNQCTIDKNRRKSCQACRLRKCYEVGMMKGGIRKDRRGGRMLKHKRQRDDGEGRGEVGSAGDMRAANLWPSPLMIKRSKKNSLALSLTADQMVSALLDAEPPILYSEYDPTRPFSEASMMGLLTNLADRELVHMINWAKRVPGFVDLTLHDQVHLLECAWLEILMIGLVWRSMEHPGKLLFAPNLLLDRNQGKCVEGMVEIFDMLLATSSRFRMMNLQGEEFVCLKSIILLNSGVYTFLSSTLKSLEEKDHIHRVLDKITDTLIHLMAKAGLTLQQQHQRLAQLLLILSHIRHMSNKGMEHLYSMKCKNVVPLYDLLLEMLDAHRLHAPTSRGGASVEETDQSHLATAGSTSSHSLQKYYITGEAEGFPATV

The test addresses Estrogen receptor (Homo sapiens) (UniProt P03372). Nature of the test: qHTS assay for small molecule antagonists of estrogen receptor alpha signaling (AID 588513). To be noted: ER-alpha-UAS-bla HEK293, beta-lactamase ratio, antagonist mode; series mostly up to 76.9 µM. An excerpt: NIH Chemical Genomics Center [NCGC]
U.S. Environmental Protection Agency [EPA]
National Institutes of Environmental Health Sciences [NIEHS]
National Toxicology Program [NTP]
Estrogen receptor alpha (ER-alpha) is an important member of nuclear hormone receptors. ER-alpha plays important role in breast cancer as well as in other women's health issues. The majority of breast cancers is estrogen receptor (ER) positive and depends on estrogen for growth. There is also growing concern for some of environmental chemicals which may contribute the increasing the incidence of breast cancer. Therefore, it is important to understand the effect of environmental chemicals in ER-alpha signaling pathway.
NCGC Assay Protocol Summary
Using a beta-lactamase reporter-gene under control of the ER response element, a cell-based assay [ER-alpha-UAS-bla GripTiteTM cell-Based Assay from Invitrogen] was used to measure ER-alpha signaling pathway in antagonist mode. ER-alpha-UAS-bla-GripTite HEK 293 cells were used with assay medium containing 2% charcoal/dextran treated FBS, 0.1 mM NEAA and 1 mM sodium pyruvate. Cells were cultured in this assay medium overnight in the flasks before the assay. The assay was performed in clear bottom black Greiner 1536-well plates. 17-beta-estradiol was used as a positive control in the screen. Library compounds were measured for their ability to inhibit the reporter gene activity. Compounds were screened in a titration series in 1536-well format. […] Data was normalized relative to 17-beta-estradiol control (0.5nM, 100%), and DMSO only wells (basal, 0%). Concentration-response titration points for each compound were fitted to the Hill equation yielding concentrations of half-maximal inhibition (IC50) and maximal response (efficacy) values.
qHTS protocol for ER-alpha beta-lactamase assay in antagonist mode
[Step] [Parameter] [Value] [Description]
1. Reagent; 5 uL; 5000 cells/well
2. Incubation; 37 C for 4 hrs
- Dose response, Start 38uM, 1:2 dilutions with duplicates
- Two columns with 38 and 19uM (final) concentration.
5. Agonist (Stimulator); 1uL; 17-beta-estradiol at 0.5nM (final) concentration
6. Incubation; 37 C for 18 hrs
7. Detection reagent; 1 uL of CCF4-dye
8. Incubation; RT for 2 hrs
9. Detection; Fluorescence; Envision plate reader or Acumen plate reader
Turning to `[Cl][In]([Cl])[Cl]`, the result was inactive.

For the molecule `Oc1cccc(O)c1`, the outcome was inactive.

As to `COC(=O)C1=C(C)NC(C)=C(C(=O)OC)C1c1ccccc1[N+](=O)[O-]`, the outcome was inactive.

As to `Cc1cccc(Nc2cc(Cl)nc(SCC(=O)O)n2)c1C`, the result was inactive.

In the case of `CC1(C)[C@@H]2CC[C@@]1(C)C(=O)C2`, the outcome was inactive.

For the molecule `Nc1ccc(S(=O)(=O)Nc2nccs2)cc1`, the result was inactive.

With `CCCCC(CC)COC(=O)c1ccccc1O` (configuration not stated), the outcome was inactive.

Take `COc1ccccc1O`: the outcome was inactive.

As to `CC12CCC(CC1)C(C)(C)O2`, the result was inactive.

As for `CNC(=O)Oc1ccc2c(c1)[C@]1(C)CCN(C)[C@@H]1N2C`, the outcome was inactive.

For the molecule `CCOC(=O)c1ccc(O)cc1`, the result was inactive.

On to `C[C@]12C[C@H](O)[C@H]3[C@@H](CCC4=CC(=O)CC[C@@]43C)[C@@H]1CC[C@@H]2C(=O)CO`, for which the outcome was inactive.
